The entries come from a sample that favours hits as a whole.
Anthrax LF inh2 – blocks Bacillus anthracis lethal factor protease | inhibition, % at 10 µM | AID 588501 | multiplex microsphere protease cleavage assay, LF | 360,000 compounds, 0.12% hits
Target sequence (P15917 whole entry, looked up): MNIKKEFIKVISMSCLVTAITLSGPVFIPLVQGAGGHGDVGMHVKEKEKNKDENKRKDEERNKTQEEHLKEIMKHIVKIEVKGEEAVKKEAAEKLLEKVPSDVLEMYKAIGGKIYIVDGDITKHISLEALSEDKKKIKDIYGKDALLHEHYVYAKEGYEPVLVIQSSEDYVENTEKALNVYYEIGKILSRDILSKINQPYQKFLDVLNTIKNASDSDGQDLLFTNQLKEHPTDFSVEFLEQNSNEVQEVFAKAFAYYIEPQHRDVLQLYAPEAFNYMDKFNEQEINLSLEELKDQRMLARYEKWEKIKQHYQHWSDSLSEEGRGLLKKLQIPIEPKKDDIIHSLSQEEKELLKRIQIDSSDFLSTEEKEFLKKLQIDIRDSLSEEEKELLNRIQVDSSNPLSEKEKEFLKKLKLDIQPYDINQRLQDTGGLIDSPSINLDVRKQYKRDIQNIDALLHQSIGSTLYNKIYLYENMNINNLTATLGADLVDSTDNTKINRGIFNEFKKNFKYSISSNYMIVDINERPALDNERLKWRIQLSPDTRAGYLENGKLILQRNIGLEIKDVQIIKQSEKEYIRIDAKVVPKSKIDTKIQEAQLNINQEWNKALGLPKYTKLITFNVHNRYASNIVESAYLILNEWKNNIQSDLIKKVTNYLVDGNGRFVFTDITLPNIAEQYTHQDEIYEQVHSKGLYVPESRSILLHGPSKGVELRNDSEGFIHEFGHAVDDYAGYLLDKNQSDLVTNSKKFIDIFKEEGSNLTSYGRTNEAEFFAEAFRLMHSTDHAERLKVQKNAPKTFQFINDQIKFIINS
Autofluor counter – counter-screen for toxin protease inhibitors: compound fluorescence; 360,000 compounds, 3.1% hits; compound autofluorescence counterscreen, microsphere flow cytometry; stronger effect = higher value; fluorescence intensity (concentration not given with the values); in the data active = fluorescence intensity above about 16000; inconclusive = no clear call, values can overlap the other calls
BoNT A protease – BoNT A light chain protease inhibition; AID 588499; 360,000 compounds, 0.17% hits; multiplex microsphere protease substrate cleavage, flow cytometry; inhibition, % at 10 µM
TcdB inh – TcdB glycohydrolase inhibition; P18177; TcdB glycohydrolase enzymatic assay, plate reader; inhibition, % at 9.99 µM; 350,000 compounds, 0.24% hits; AID 652162; in the data active = inhibition above about 10%
BoNT-F LC inh – BoNT F light chain protease inhibition | Multiplex microsphere protease cleavage assay, flow cytometry | inhibition, % at 10 µM | 360,000 compounds, 0.22% hits; in the data active = inhibition above about 35%, passing the limit was not always enough; inconclusive = no clear call, values can overlap the other calls
A number is an active result; - = inactive; ? = inconclusive; . = not tested or not shown. Cut-off read from the data, not from the text of the source, unless noted: active = inhibition above about 30%; inconclusive = no clear call, values can overlap the other calls; inactive = below that.

SMILES	Anthrax LF inh2	Autofluor counter	BoNT A protease	TcdB inh	BoNT-F LC inh
C[C@H]1CN([C@@H](C)CO)C(=O)Cc2cc(NC(=O)NC3CCCCC3)ccc2O[C@H]1CN(C)S(C)(=O)=O	.	.	.	-	.
O=C1CCC(C(=O)OCC(=O)N2N=C3/C(=C/c4ccccc4)CCCC3C2c2ccccc2)N1 (stereo unspecified)	-	20500	?	-	-
CC1(C)NC(=O)N(CCCCOc2ccc(Cl)cc2C=O)C1=O	-	-	-	-	-
CC(C)CNC(=S)NNC(=O)c1ccc2c(c1)OCO2	-	17145	-	.	-
CCOCN(C(=O)Cn1c(CO)nc2ccccc21)c1c(C)cccc1CC	-	21035	-	.	-
Cc1cc(=O)oc(C)c1C(=O)NCc1ccccn1	-	20680	-	.	-
COc1ccccc1NC(=O)N[C@@H]1C=C[C@@H](CC(=O)N[C@@H](C)c2ccccc2)O[C@@H]1CO	.	.	.	-	.
O=C(NCc1ccccc1)C(C(=O)c1ccc(F)cc1)n1ccccc1=O (stereo unspecified)	-	-	-	.	-
CCOC(=O)c1sc(NS(=O)(=O)c2ccccc2Cl)nc1C	-	26130	-	.	-
O=C(O)c1cc(NCc2ccccc2C(F)(F)F)ccc1N1CCOCC1	-	22050	?	.	-
COCCCN(C(C)=O)c1nc(-c2ccc(OC)cc2)cs1	-	21678	-	.	-
Cc1ccc(N2CCCn3c2cc(C)c(C#N)c3=O)cc1C	-	21058	-	-	-
O=C(NCc1ccccn1)c1cc2cc(Br)ccc2oc1=O	-	25730	-	-	-
O=C(C[n+]1cc(Br)cc2ccccc21)c1ccccc1	46	-	100	-	-
O=C(/C=C/Nc1ccc([N+](=O)[O-])cc1Br)c1cccc2ccccc12	-	-	38	.	-
CCCNC(=O)N(C)C[C@@H]1Oc2ncc(C#CC3CCCCC3)cc2C(=O)N([C@H](C)CO)C[C@@H]1C	.	.	.	-	.
CNc1ccc(Br)cc(C(=O)/C=C/c2cc(OC)ccc2OC)c1=O	-	17230	-	.	-
Cc1c(Cl)cccc1NC(=S)N1CCN(Cc2ccccc2)CC1	-	23770	-	.	-
O=Cc1ccc(N2CCCC2)c([N+](=O)[O-])c1	-	-	-	-	-
COc1cccc(CN2[C@@H]3CNC[C@H]2C3c2ccc(-c3cccc(C#N)c3)cc2)c1 (stereo partly specified)	.	.	.	-	.
CC(C)NC(=O)Nc1ccc2c(c1)C(=O)N([C@H](C)CO)C[C@H](C)[C@H](CN(C)Cc1ccc(C(F)(F)F)cc1)OCCCC[C@H](C)O2	.	.	.	-	.
COC(=O)[C@@]1(Cc2ccccc2)N=C(c2ccc(OCCCO)cc2)O[C@H]1c1ccccc1	.	.	.	-	.
N#C[C@H]1[C@@H](c2ccccc2C2=CCCCC2)[C@@H](CO)N1C(=O)NC1CCCCC1	.	.	.	-	.
CO[C@H]1CN(C)C(=O)c2cc(NC(=O)c3cccc(F)c3)ccc2OC[C@H](C)NC[C@H]1C	.	.	.	-	.
Cc1noc(C)c1CSCC(=O)OCc1nc2ccccc2c(=O)n1CC#N	-	21620	-	.	-
SMILES	Anthrax LF inh2	Autofluor counter	BoNT A protease	TcdB inh	BoNT-F LC inh
c1ccc(Nc2nc(N3CCCC3)nc(N3CCCC3)n2)cc1	-	20430	-	-	-
O=C(C[C@@H]1CC[C@@H]2[C@H](COC[C@@H](O)CN2C(=O)Nc2ccc(Cl)c(Cl)c2)O1)NCc1ccncc1	.	.	.	11	.
CCC(Oc1ccccc1F)C(=O)Nc1ccc2c(c1)n(C)c(=O)n2C (stereo unspecified)	-	-	-	-	38
COc1ccc(C(C)=O)cc1CSc1nnc(C)n1-c1ccccc1	-	-	-	.	-
O/C(=C\c1nc2ccccc2nc1/C=C(\O)c1ccccc1)c1ccccc1	30.5	-	66.8	.	-
Cc1cc(=O)oc(C)c1C(=O)NCCC(C)C	-	22899	-	-	-
CC(C)NC(=O)N(C)C[C@@H]1Oc2ccc(NC(=O)Nc3ccccc3)cc2CC(=O)N([C@@H](C)CO)C[C@H]1C	.	.	.	-	.
Cc1cnc([N+](=O)[O-])n1CCOC(=O)c1cccc(F)c1	-	-	-	-	-
Cc1cccc(Nc2nc(N3CCCC3)nc(N3CCCC3)n2)c1	-	22488	-	.	-
O=C(CN1CCCC1)Nc1ccccc1Cl	-	22970	?	.	-
COc1ccc(CCNC(=O)Cn2cnc3ccccc3c2=O)cc1OC	-	-	-	.	-
CCC(=O)Nc1ccc2c(c1)C(=O)N(C)[C@H]1CC[C@H](CC(=O)Nc3ccc(OC)cc3)O[C@@H]1CO2	.	.	.	-	.
CCc1nnc(NC(=O)CSc2nc3ccccc3o2)s1	-	22539	-	.	-
CC=Cc1ccc2n(c1=O)C[C@@H]1[C@@H](CO)[C@H](C(=O)NCCC)[C@H]2N1C(=O)Nc1cc(F)ccc1F (mixture of isomers)	.	.	.	-	.
Cc1csc(NC(=O)C2C3C=CC(C3)C2C(=O)O)n1 (stereo unspecified)	-	21611	?	.	-
CCOC(=O)COc1ccc(S(=O)(=O)Nc2cccc(SC)c2)cc1	-	21447	-	.	-
O=C(COc1ccccc1)n1nc(-c2ccc(Cl)cc2)nc1NCc1ccco1	-	21640	-	.	-
Cc1ccnc(Sc2ccc([N+](=O)[O-])cc2[N+](=O)[O-])n1	-	21298	-	.	-
Cn1c(CCNC(=O)c2ccccc2)nc2cc(NC(=O)C3CCCCC3)ccc21	-	18656	-	.	-
CCOc1ccc(NS(=O)(=O)c2ccc(OCC(=O)N3CCCC3)cc2)cc1	-	-	-	.	-
CSCCC(N=Cc1c(O)n(-c2ccc(F)cc2)c(=O)[nH]c1=O)C(=O)OC(C)(C)C (stereo unspecified)	-	-	-	.	-
CCn1c(Cc2ccccc2)nnc1SCC(=O)Nc1ccc2c(c1)OCCO2	-	17692	?	.	-
COc1ccc(S(=O)(=O)N(C)C[C@H]2Oc3c(NC(=O)c4ccc(-c5nccs5)cc4)cccc3C(=O)N([C@@H](C)CO)C[C@H]2C)cc1	.	.	.	-	.
CC(=O)NC(=S)Nc1ccc(NC(=O)COc2ccc(Cl)cc2Cl)cc1	-	-	-	.	-
CCCC(=O)Nc1ccc2c(c1)C(=O)N(C)[C@H]1CC[C@H](CC(=O)Nc3cn(C)nc3C)O[C@H]1CO2	.	.	.	-	.
SMILES	Anthrax LF inh2	Autofluor counter	BoNT A protease	TcdB inh	BoNT-F LC inh
O=C(O)C[C@@H]1C[C@@H]2c3cc(NC(=O)Nc4ccc(F)cc4)ccc3O[C@@H]2[C@H](CO)O1	.	.	.	-	.
O=C(CCc1ccccc1)Nc1ccc(F)cc1F	-	-	-	-	-
CN1CCN(C(=O)[C@@H]2[C@@H](CO)[C@@H]3Cn4c(ccc(-c5cccnc5)c4=O)[C@@H]3N2CC2CC2)CC1	.	.	.	-	.
Cc1nn(Cc2ccccc2)c(C)c1NC(=O)c1cc(-c2ccco2)on1	-	20385	-	.	-
CCN(CC)c1ccc(/C=N/Nc2ccccc2)c(O)c1	-	22767	-	.	-
CC1(C(=O)O)CCC(C(=O)Nc2ccc3ccccc3c2)C1(C)C (stereo unspecified)	-	22940	-	.	-
CNC(=O)C[C@@H]1CC[C@H]2[C@H](COc3ccc(NC(=O)Nc4ccc(C)cc4)cc3C(=O)N2C)O1	.	.	.	-	.
O=C1COc2ccc(OCc3ccc(F)cc3)cc21	-	23249	-	.	-
CCOC(=O)C1CCCN(c2c(NCCCN(CC)c3ccccc3)c(=O)c2=O)C1 (stereo unspecified)	-	24139	-	.	-

From PubChem
